High-throughput results as filed in PubChem.
This is a sample that favours compounds with a hit; in the whole collection about 5.9% have one here.
HSF-1 act: increases HSF-1 driven luciferase reporter signal | NIH3T3-HGL HSF-1 luciferase reporter, MG132, 8 h; 100% = twice DMSO control signal | activation, % at 9 µM | 1.7% of 300,000 active | AID 504408;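 active means mean replicate activation of at least 50% with a set share of replicates each reaching 50%; inconclusive means only one of those two conditions met; inactive means mean below 50% and too few replicates reaching it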;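 further: 0% = median of the neutral control wells and 100% = twice that signal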
HSF1 inh: HSF1 inhibition; NIH3T3-HGL HSE-luciferase, MG132-induced, luminescence 8 h; stronger effect = lower value; activity change, negative = inhibition, % at 7.5 µM (by protocol); 0.77% of 300,000 active; AID 2098;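 active means more than half of replicate wells show activity change below -50%, luminescence cut by over half; inconclusive means some wells, but at most half, below -50%; inactive means no replicate well below -50%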;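 further: luciferase reports HSF-1 transcriptional activity via heat shock element; 0% = median of DMSO wells and -100% = zero luminescence signal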
FXN GAA850 act: increases GAA850 frataxin promoter reporter activity | activation, % at 6 µM | 0.56% of 360,000 active | HEK293 lucGAA850 FXN promoter luciferase reporter, 24 h; percent of 10 µM SAHA response;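 active means activation above the average of all compounds screened plus 3 SD, cutoff fixed separately per campaign, cut at about 7.5% in these data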;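 further: 0% = DMSO wells and 100% = 10 µM SAHA wells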
HSP90 inh: inhibitors of HSP90 luciferase refolding in rabbit reticulocyte lysate; inhibition, % at 5.6 µM; 0.91% of 290,000 active; luciferase refolding luminescence, 3 h;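 active means inhibition above the screen-wide mean plus 3 SD, computed separately per campaign, cut at about 16% in these data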;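 further: 0% = DMSO wells and 100% = 60 µM geldanamycin wells; inhibitors lower the luminescence because luciferase stays unfolded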
AHR act: activates the human aryl hydrocarbon receptor | 2.5% of 320,000 active | AHR-responsive luciferase reporter cells, luminescence | activation, % at 5 µM; in the data active means activation above about 47%;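 further: 0% = vehicle wells and 100% = reference agonist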
DAX1 inh: inhibits human nuclear receptor DAX1; inhibition, % at 6.75 µM; AID 504766; HEK293 Gal4-DAX1 luciferase reporter, luminescence; 0.99% of 340,000 active;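 active means inhibition above the mean over all tested compounds plus 3 SD, cut at about 4.2% in these data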;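 further: 0% = DAX1-transfected cells with DMSO and 100% = empty-vector control cells with DMSO; inhibition shows as a rise in luminescence from relieved DAX1 repression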
Target sequence (P51843 207-470 limits assumed): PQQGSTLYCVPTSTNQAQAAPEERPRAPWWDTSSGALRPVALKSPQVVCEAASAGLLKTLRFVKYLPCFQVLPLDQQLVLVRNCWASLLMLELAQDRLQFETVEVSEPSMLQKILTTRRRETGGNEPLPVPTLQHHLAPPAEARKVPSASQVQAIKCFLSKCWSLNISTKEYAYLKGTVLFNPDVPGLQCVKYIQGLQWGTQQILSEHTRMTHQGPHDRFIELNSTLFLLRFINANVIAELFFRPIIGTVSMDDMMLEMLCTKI
The depositor's hits bear a star; ? = inconclusive; / = no result given.

SMILES	HSF-1 act	HSF1 inh	FXN GAA850 act	HSP90 inh	AHR act	DAX1 inh
O=C(COC(=O)/C=C/c1ccc(F)cc1)NC(=O)NCc1ccccc1	/	/	1	/	/	0
CCOc1cc(CNc2ccc(S(N)(=O)=O)cc2)ccc1OCC(=O)NC(C)(C)C	5	-2	-1	-1	1	1
Cc1cc(C(=O)NC2Cc3ccccc3C2)c(C)o1	26	22	2	-2	4	3
O=C(Nc1ccc(F)cc1F)Nc1csc2ccccc12	26	11	1	5	51*	/
Cc1ccc(S(=O)(=O)N(C)c2ccccc2C(=O)Nc2ccc(F)cc2F)cc1	-16	-3	2	-4	/	-2
COC(=O)c1ccc2c(c1)NC(=O)C(N(CC(C)C)CC(C)C)S2 (stereo unspecified)	-2	1	1	-2	0	5.1*
O=C(/C=C/Nc1ccc(Oc2ccccc2Cl)cc1)c1ccco1	21	1	4	1	9	3
CC1(C(=O)NS(=O)(=O)c2ccc(F)cc2F)CCN1C(=O)CC1CCCC1 (stereo unspecified)	/	/	0	/	/	/
CCn1c(Cc2ccccc2)nnc1SCC(=O)Nc1ccccc1O	51*	16	4	-2	0	4
c1ccc2c(c1)CC/C2=N/Nc1nc2ccccc2[nH]1	51*	13	6	-2	48*	2
O=C(N/N=C/c1ccc([N+](=O)[O-])s1)c1ccncc1	61*	50	1	0	4	-2
O=C(NCc1ccccn1)c1cccc([N+](=O)[O-])c1	62*	18	2	0	1	2
O=C(Nc1ccc2c(c1)OCCO2)c1cccs1	29	9	5	-3	1	0
CN(CC1CCOCC1)C(=O)CC1C(=O)NCCN1CC(c1ccccc1)c1ccccc1 (stereo unspecified)	2	-2	1	5	1	0
Cc1cccc(NC(=O)C(=O)NCc2ccccn2)c1	23	10	2	-2	3	4.3*
C[C@H]1CN([C@@H](C)CO)C(=O)CCCn2nncc2CO[C@H]1CN(C)C(=O)C1CC1	/	/	0	/	/	2
COc1ccc(CNC(=O)[C@H](NC(=O)C2CCN(C(=O)[C@@H](N)CCSC)CC2)C(C)C)cc1	1	1	0	-1	1	2
CCn1c(Cc2ccccc2)nnc1SCC(=O)NC(C)(C)C	7	0	-1	3	2	0
Fc1ccc(OCc2cc(-c3ccccc3)no2)cc1	51*	26	7	4	-4	4
CCCCN(CC)C(=S)Nc1ccc2nc(N3CCN(C)CC3)cc(C)c2c1	-55	-56*	-6	28*	11	-1
CSc1cc(-c2ccco2)oc1C(=O)c1ccco1	51*	21	2	/	2	0
CN1C(=O)N(C)c2cccc3cccc1c23	3	-2	0	0	0	-1
CCOC(=O)CSc1nc2c(sc(=S)n2Cc2ccco2)c(=O)n1-c1ccc(F)cc1	80*	41	2	1	1	0
CC(=O)c1cccc(-c2ccnc3c2CC(C(=O)NCc2ccccc2)O3)c1 (stereo unspecified)	/	/	-2	/	/	/
O=C(Nc1ncccc1O)c1ccc(Oc2ccccc2)cc1	88*	47	4	13	0	1
SMILES	HSF-1 act	HSF1 inh	FXN GAA850 act	HSP90 inh	AHR act	DAX1 inh
COc1cc(/C=C/C(=O)O)ccc1OS(=O)(=O)c1cc(C)ccc1C	8	1	1	0	2	1
CC(=O)Oc1ccc2c(c1)C(=O)CCCCCC(=O)O2	/	/	2	/	/	1
C[C@H](CO)N1C[C@H](C)[C@@H](CN(C)CC2CCCCC2)Oc2ccc(NC(=O)CCN3CCOCC3)cc2C1=O	/	/	1	/	-1	1
CCCC(=O)Nc1sc(C(=O)Nc2cccc(N)c2)c(C)c1C(=O)OC	-71	-67*	3	-2	14	0
NCCCCCc1nnc(SC/C=C/c2ccccc2)o1	97*	57	-1	-1	-1	0
COc1cccc(NC(=O)Cn2c(=O)oc3cc(S(=O)(=O)N4CCCC4)ccc32)c1	-68	-56*	1	1	1	-2
CCCCNC(=O)C1(C)CCN1C(=O)CSc1ccccc1 (stereo unspecified)	/	/	0	/	/	/
COc1ccc(S(=O)(=O)N2CCOCC2)cc1NC(=O)c1ccncc1	/	/	0	/	1	0
Cc1cc(N)n(-c2nc3ccccc3s2)n1	-25	?	5	1	19	5.2*
CNCc1c(OCc2ccccc2)ccc2ccccc12	5	-6	-5	-4	18	-1
COC(=O)c1ccc(NC(=O)CN2C(=O)NC3(CCC(C)CC3)C2=O)cc1 (stereo unspecified)	/	/	-1	/	1	-1
Cn1c(NC(=O)CCC2CCCCC2)cc(=O)n(C)c1=O	55*	36	3	-2	41	3
Cc1c(C(=O)NCCc2ccccc2)oc2ccccc12	62*	32	4	7	-3	2
Cc1c(C(=O)NNc2c(Cl)cccc2Cl)n(C)oc1=O	5	-6	1	-1	-2	6.2*
CC1CCN(c2nc3nonc3nc2Nc2ccc(F)cc2)CC1	12	-3	0	-1	50*	-1
CC1CC2CCCC(O)=C2C(=O)O1 (stereo unspecified)	/	/	0	/	/	4.3*
O=C(/C=C/Nc1ccc(Br)cc1F)c1ccco1	21	4	-4	10	46	-2
N#C/C(=C(/O)CCl)c1nc2c(s1)CCc1ccccc1-2	13	12	-1	-1	67*	-1
Cc1ccsc1/C=N/NC(=O)c1sccc1C	64*	31	4	2	48*	3
COc1ccc(S(=O)(=O)Nc2c(C(=O)O)[nH]c3ccccc23)cc1OC	11	4	0	-3	55*	0
CCCCNC(=O)c1ccc(CS(=O)(=O)c2cccc(C(F)(F)F)c2)o1	9	8	-2	-2	3	2
Cc1ccc2c(c1)/C(=C/c1ccc(F)cc1)C(=O)N2	?	32	2	-3	10	0
CC(=O)c1cccc(NC(=O)Nc2cccnc2)c1	-22	-19	-9	-2	65*	0
O=C(CSc1nc2c(cnn2-c2ccccc2)c(=O)[nH]1)N1CCCCC1	-7	-1	2	-2	3	0
COc1ccc(CNc2nc3ccccc3n2CCN2CCCCC2)c(OC)c1	74*	31	-7	2	1	0
CCCC(=O)Nc1ccc(C(=O)COC(=O)C2CC2)cc1	/	/	2	/	0	0
